# Test results from PubChem BioAssay (NCI).
# This is part of a sample that, as a whole, favours compounds with a hit. Of some 79,000 tested, about 15% had one in any assay. Values without a mark were called inactive. Active and inactive are the calls of the source. Cut-off read from the data, not from the text of the source: active = growth inhibition above about 70%; inactive = the rest.
# Experiments:
# [1] = NCI Yeast Anticancer Drug Screen. Data for the rad50 strain (AID 155);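 note: 0% = growth of vehicle-only cultures of the same strain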; conditions: S. cerevisiae rad50 strain growth inhibition; at 50.0 µM; hits give high values
# In short: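 Readout: growth inhibition relative to vehicle-treated cultures. Compound exposure was carried out in a genetically defined yeast strain deficient in DNA damage repair.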
# [2] = NCI Yeast Anticancer Drug Screen. Data for the mec2-1 strain (AID 157); conditions: S. cerevisiae mec2-1 strain, at 50.0 µM, hits give high values
# In short: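 Test agents were screened against the mec2-1 yeast strain, with defined DNA repair or cell cycle alteration. Growth was scored as inhibition against vehicle-only controls.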
# [3] = NCI Yeast Anticancer Drug Screen. Data for the sgs1 mgt1 strain (AID 161);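 note: 0% = growth of cultures given vehicle only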; conditions: S. cerevisiae sgs1 mgt1 strain, at 50.0 µM, hits give high values
# In short: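 Genetically altered yeast, compound exposure, growth inhibition relative to vehicle.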
# [4] = NCI Yeast Anticancer Drug Screen. Data for the cln2 rad14 strain (AID 165);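 note: 0% = growth equal to vehicle treated cultures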; conditions: S. cerevisiae cln2 rad14 strain, at 50.0 µM, hits give high values
# In short: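 Growth of compound-exposed yeast (cln2 rad14 genotype) measured and expressed as inhibition relative to vehicle.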
# [5] = NCI Yeast Anticancer Drug Screen. Data for the bub3 strain (AID 167); conditions: S. cerevisiae bub3 mutant strain, at 50.0 µM, hits give high values
# In short: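 Readout: yeast growth inhibition, expressed relative to vehicle-only wells. The test organism is a mutant strain from a panel with lesions in DNA repair or checkpoint genes.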
# [6] = NCI Yeast Anticancer Drug Screen. Data for the mlh1 rad18 strain (AID 175); conditions: S. cerevisiae mlh1 rad18 strain growth inhibition; at 50.0 µM; hits give high values
# In short: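 In this whole-cell yeast screen, a strain with altered DNA damage repair is challenged with compound, and its growth is measured against matched vehicle-treated controls.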
SMILES,growth inhibition [1],growth inhibition [2],growth inhibition [3],growth inhibition [4],growth inhibition [5],growth inhibition [6]
Nc1c(Cl)cnn2nnnc12,-7.5%,-17.4%,-15.6%,-11.9%,2.95%,-4.25%
CC(=O)NC(CSC1=C2NC(=O)\C=C/C=C/C=C\C(C)C(O)CC(=O)/C(C)=C\CC(O)/C=C/C(C)C(O)C(C)C=C(C)C(=O)c3c(O)c(C)cc(c3C1=O)C2=O)C(=O)O (stereo not given),1.1%,7.95%,36.6%,23.3%,15.4%,8.45%
CC(=O)CC(=O)OC(C)OC(=O)CC(C)=O,-2.1%,-13.4%,-11.4%,-2.5%,-0.7%,0.25%
CCCCC(/C=C\C(=O)O)CC (stereo not given),29.7%,-6.1%,-11.8%,5.05%,5.75%,14.4%
CC(C)(C)C(=O)C[n+]1ccccc1,3.85%,-6.45%,8.45%,-15%,5.35%,15.2%
O=C(O)C=C(CBr)CBr,11.5%,-3%,-1.25%,-24.1%,14.1%,9.05%
CC(C)=Nn1cnc(C(=N)C#N)c1N,22.9%,3.5%,-0.9%,14.5%,4.8%,-7.45%
Nc1cccc2c(S(=O)(=O)O)cccc12,-2.9%,-3.15%,-11.9%,-66.7%,0.3%,0.75%
O=C1c2ccccc2C(=O)c2[nH]ncc21,18.4%,13.8%,-3.25%,-61.6%,10.1%,-1.8%
CC1=CC(=O)N(NC(N)=O)C1=O,-11.4%,-2.9%,-9.5%,-27.9%,-16.4%,2.15%
CCOC(=O)Nc1nc2ccccc2n1CN1CCCCC1,18.5%,11.1%,23.4%,16.4%,0.2%,27.2%
CCN(Cc1ccc(CN(CC)C(=O)c2c(-c3ccccc3)noc2C)cc1)C(=O)c1c(-c2ccccc2)noc1C,13.6%,-8.1%,5.1%,17.8%,0.2%,-13.6%
COc1cc(C=O)cc(Br)c1O,13.3%,-3.55%,34.1%,-8.45%,-19.7%,34.4%
CCCCC(=O)/C=C/c1ccccc1,12.3%,-8.15%,-3.95%,-46.5%,-6.6%,-3.4%
COc1ccc([C@@]23Oc4cc(OC)cc(OC)c4[C@]2(O)[C@H](O)[C@H](C(=O)N(C)C)[C@H]3c2ccccc2)cc1,91.8% (active),93.5% (active),92.8% (active),91.5% (active),91.3% (active),91.1% (active)
NC(CCC(=O)NC(CSSCCCCS(=O)O)C(=O)NCC(=O)O)C(=O)O (stereo not given),-1.65%,-8.2%,11.3%,-10.2%,14.2%,1.4%
COCC(N=CN1CCCc2ccccc2[C@@H]1CCCCl)C(C)(C)C (stereo not given in full),-6.6%,10.1%,25.9%,19.7%,19.9%,13.1%
CCOc1ccc(N=Cc2c3ccccc3nc3ccccc23)cc1,-3.05%,14.5%,-3.25%,25.9%,6.25%,-9%
CC(=O)OCC(NC(=O)C(N)CC(=O)O)C(=O)NCC(=O)Oc1ccc([N+](=O)[O-])cc1 (stereo not given),13.9%,15.7%,11.8%,12%,1.9%,5.75%
CCOC(=O)C1C(=O)CC1(C)C (stereo not given),12.2%,6.9%,12.2%,36%,25.9%,21.8%

SMILES,growth inhibition [1],growth inhibition [2],growth inhibition [3],growth inhibition [4],growth inhibition [5],growth inhibition [6]
Cc1cc2nc(C(C)C(=O)c3ccc(Cl)cc3)c(=O)[nH]c2cc1C (stereo not given),-12.1%,-12.7%,-0.9%,0.5%,-24.4%,-3.9%
Nc1ccc(C(=O)NN2C(=O)C(Cl)C2c2ccccc2)cc1 (stereo not given),-30.2%,-31.8%,-62.5%,-1.8%,-30.4%,-38.2%
CC1=C(N2CCCCC2)S(=O)(=O)c2ccccc2C1,42.6%,3.6%,26.5%,-19.6%,8.15%,44%
CCc1ccc(NC(C)=O)cc1C,-9.5%,11.7%,-0.95%,27%,-1.15%,-9.9%
Cc1ccc(S(=O)(=O)OC(c2ccc(C(OS(=O)(=O)c3ccc(C)cc3)(C(F)(F)F)C(F)(F)F)cc2)(C(F)(F)F)C(F)(F)F)cc1,4.45%,6.65%,-17.8%,10.8%,4.4%,4.7%
CCCCCO/C=C/CN1CCOCC1,8.85%,15.2%,3.1%,-8.5%,11.8%,-3.2%
Cc1nn(-c2ccccc2)c2c1N=C(C(=O)O)CC(c1ccccc1)=N2,18.7%,25.9%,23.9%,28.1%,16.7%,13.8%
OCCCc1nc2ccccc2[nH]1,-10.3%,-21.8%,-15.1%,8.85%,-17.7%,11.1%
O=C(OC(=O)c1cccnc1)c1cccnc1,-30.2%,-9.5%,-7.75%,11.5%,-2.85%,6.65%
NC(C(=O)O)C1CCCC1 (stereo not given),2.8%,-5.1%,-20.8%,-14%,-92.8%,7.6%
Cc1cccc(C)c1NC(=O)N(Cc1ccccc1)Cc1ccccc1,1.65%,15.2%,20.6%,-2%,36.7%,30.6%
CCOC(=O)C1=C(C)c2ccccc2OC1C(=O)O (stereo not given),4.55%,11.1%,16.8%,-23.4%,-13.1%,-10.3%
O=[N+]([O-])c1ccc(N/N=C/c2ccccn2)nc1,8.1%,-6.1%,10.1%,-7.7%,6%,5.4%
CC(C)(CCC(C)(C)c1ccccc1)c1ccccc1,-2.7%,-35.7%,-9.2%,-9.75%,-17.9%,-8.25%
CCCCC[N+]1([O-])CCOCC1,4.05%,-4.1%,-7.1%,-24.4%,-3.1%,1.05%
CCCCN(CCCC)C(=O)OCC,30.2%,8.3%,6.35%,12.4%,19.2%,14.5%
O=C(Nc1ccccc1)c1cccnc1,-4%,-18.4%,-0.2%,-13.9%,-2.75%,-2.65%
Nc1cc(C(=O)O)ccc1Cl,-9.7%,-8.1%,-18.9%,-88.8%,-12.2%,-5.4%
CC(C)(C)C(=O)Nc1ccccc1,37.7%,17%,0.2%,1.55%,-12.4%,23%
O=[N+]([O-])c1ccc(-c2csc3nc(-c4ccccc4)nn23)cc1,-0.5%,-31.2%,-29.9%,10.4%,-28.2%,-23.2%
